# Laboratory results: PubChem BioAssay (NCATS)
# Values joined by “and” are separate entries in the source; they are usually repeats but may differ in a detail not shown here. Identical values can stand only once. Results filed as inconclusive are left out. Unmarked numbers belong to inactive results. Active and inactive are the calls of the source. The call rests on the fitted dose curve; in most records, active means well fitted cell-killing curve with a large enough effect; inconclusive means small, poorly fitted or top-dose-only effect, or effect the other way; inactive means no such curve, though single readings can be large or run the other way.
# Assay: Viability qHTS for spleen associated tyrosine kinase inhibitor (SYKi) drug resistant MV4-11 cells (AID 1963824); further: nearly all actives have a fitted effect of over 35% in size
# Conditions: SYKi-resistant MV4-11 viability, CellTiter-Glo, 72 h; series mostly up to 45 µM; viability, % of control: at the top concentration
# Outline: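 SYK-inhibitor-resistant MV4-11 AML cells were seeded at 500 per well onto compound and cultured 72 hours (37 °C, 5% CO2). CellTiter-Glo was then added, and after 10 min at room temperature, luminescence gave viability.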
# Potency means the concentration at half of the fitted maximal effect.
Compound,Potency,"viability, % of control"
CC1=CC(=O)[C@@H](O)[C@]2(C)C3[C@@H](O)[C@@H]4OC(=O)[C@@H]([C@H]4C)[C@]3(C)C(=O)C[C@@H]12 (stereo partly drawn),1.01 µM (active),–
CC[C@H]1CN2CC[C@H]1C[C@@H]2[C@@H](O)c1ccnc2ccc(OC)cc12,–,87.7%
C=C1C[C@@H]2[C@H](CC[C@]3(C)C(=O)CC[C@@H]23)[C@@]2(C)C=CC(=O)C=C12,5.96 µM (active) and 11.8 µM (active),–
CN1C(=O)C(Cc2ccc3ccccc3c2)N=C(c2ccc(O)cc2)c2cc(Cl)ccc21 (stereo not drawn),13 µM (active),–
CC[C@H]1C[C@@H]2CC[C@@H](O2)[C@@H](C)C(=O)O[C@H](CC)C[C@H]2CC[C@H](O2)[C@H](C)C(=O)O[C@@H](C)C[C@@H]2CC[C@@H](O2)[C@@H](C)C(=O)O[C@H](CC)C[C@H]2CC[C@H](O2)[C@H](C)C(=O)O1,0.0137 µM (active),–
CC[C@@H](C)[C@H]1C(=O)O[C@H](C(C)C)C(=O)N(C)[C@@H](C(C)C)C(=O)O[C@H](C(C)C)C(=O)N(C)[C@@H](C(C)C)C(=O)O[C@H](C(C)C)C(=O)N1C,2.73 µM (active),–
COC1CC(O[C@H]2CC[C@@]3(C)C(CCC4C3CC[C@]3(C)C(C5=CC(=O)OC5)CCC43O)C2)OC(C)C1OC1OC(COC2OC(CO)C(O)C(O)C2O)C(O)C(O)C1O (stereo partly drawn),0.693 µM (active),–
CC[C@H](C)[C@H](NC(=O)[C@H]1CCCCN1C)C(=O)N(COC(=O)CC(C)C)[C@H](C[C@@H](OC(C)=O)c1nc(C(=O)N[C@@H](Cc2ccc(O)cc2)C[C@H](C)C(=O)O)cs1)C(C)C,0.0004 µM (active),–
